Source: PubChem BioAssay (several laboratories)
In the library only some 0.5% were active in any assay of this set; here they are far more common.
phage Ecoli inh: E. coli growth loss with phage present | growth absorbance | inhibition, % at 11.9 µM | actives 0.26% (n = 360,000); in the data active = inhibition above about 11%
AddAB inh: less growth of phage-infected E. coli with AddAB. E. coli expressing H. pylori AddAB, absorbance growth. inhibition, % at 11.9 µM. actives 0.29% (n = 330,000); in the data active = inhibition above about 12%;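 note: 0% = vehicle wells of infected cells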
E coli growth-1: reduces bacterial viability in AddAB counter-screen | AID 449728 | E. coli V3065 growth, OD600 absorbance, 18 h | inhibition, % at 11.9 µM | actives 0.27% (n = 330,000);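 active = inhibition above the campaign's mean inhibition across all tested compounds plus 3 SD, cut at about 9.9% in these data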;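 note: uninfected addAB+ strain grown without phage in ampicillin broth; 0% = DMSO wells and 100% = ciprofloxacin 0.95 µg/ml wells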
E coli growth-2: E. coli growth inhibition | Escherichia coli growth, OD600, 23 h; hits give low values | OD600 absorbance (test concentration not listed) | actives 0.21% (n = 330,000) | AID 1053175;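 active = OD600 absorbance below the run mean of sample wells minus 3.6 SD, in any replicate, cut at about 0.56 in these data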
Tat transport: blocks Tat-dependent protein export in E. coli; AID 488895; actives 0.036% (n = 340,000); inhibition, % at 10 µM; E. coli MC4100 TorA-mCherry Tat export, fluorescence;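 active = mean replicate inhibition at least 50% and at least half of replicates individually reaching 50%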;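 note: exported cargo escapes ClpAP degradation while cytoplasmic cargo is degraded and loses fluorescence; 0% = median of neutral control wells and 100% = median of NaSCN control wells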
AddAB conf: growth loss of T4-infected E. coli expressing H. pylori AddAB, confirmed. actives 64% (n = 880). inhibition, % at 11.9 µM. E. coli V3065 expressing H. pylori AddAB, T4 phage, OD; T4 phage with gene 2 nonsense mutations. shares compounds with AddAB inh;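 active = mean inhibition above a set limit taken from the earlier primary screen, cut at about 13% in these data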;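 note: higher means less bacterial growth since AddAB block lets phage replicate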
RecBCD counter: AddAB counter-screen: growth loss of RecBCD+ E. coli infected with mutant T4 phage. shares compounds with AddAB inh. E. coli V66 + mutant T4 phage, OD growth. inhibition, % at 11.9 µM. actives 73% (n = 880);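 active = mean inhibition above the mean of solvent-only control wells plus 3 SD, cut at about 4% in these data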;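 note: optical density read after an 18 h incubation at 37 °C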
bact viab count: counter-screen: bacterial growth inhibition | shares compounds with AddAB inh | bacterial viability, absorbance (AddAB counterscreen) | inhibition, % at 11.9 µM | actives 35% (n = 880) | AID 488956; in the data active = inhibition above about 25%
Active calls of the source: *; . = not tested or not shown.

SMILES | phage Ecoli inh | AddAB inh | E coli growth-1 | E coli growth-2 | Tat transport | AddAB conf | RecBCD counter | bact viab count
O=C(NNC(=O)C1CCN(S(=O)(=O)c2ccccc2C(F)(F)F)CC1)c1ccccc1O | 9 | 14* | 10 | 0.69 | -24 | 13* | 8.8* | 11
C(C#CCCCCCCCCC[n+]1ccccc1)#CCCCCCCCCC[n+]1ccccc1 | . | 101* | 102* | 0.064* | 82* | 100* | 100* | 101*
O=C(CNc1ccc2ccccc2c1)NN=Cc1ccccn1 | . | . | . | 0.7 | . | . | . | .
O=C(NN=Cc1cc(Br)cs1)c1ccncc1 | . | . | . | 0.66 | . | . | . | .
C#CCOCCOCCOCCNc1nc(N2CCN(C(=O)CCCCCCCCCCNC(=O)C(CCC(=O)O)n3cc(CCCCCN)nn3)CC2)nc(N2CCN(C(=O)CCCCCCCCCCNC(=O)C(C(C)O)n3cc(C)nn3)CC2)n1 (stereo not drawn) | . | . | . | 0.66 | . | . | . | .
COc1ccc2c(CC(=O)OCC(=O)Nc3cccc(S(N)(=O)=O)c3)coc2c1 | 1 | 97* | 96* | 0.71 | -4 | -1 | 1 | -4
O=C(Nc1cccc(NC(=O)c2cccs2)c1)c1ccc([N+](=O)[O-])o1 | 11 | 27* | 16* | 0.41* | -13 | 96* | 9.4* | 28*
COc1ccc(S(=O)(=O)Nc2cccc3c2OC(CN(C)C(=O)NC(C)C)C(C)CN(C(C)CO)C3=O)cc1 (stereo not drawn) | . | . | . | 0.71 | . | . | . | .
CCOC(=O)C1C2COc3ccc(Br)cc3C2N2C(=O)N(c3cccc(Cl)c3)C(=O)[C@]12C (stereo partly drawn) | . | . | . | 0.67 | . | . | . | .
O=[N+]([O-])c1ccc(C=Nc2ccc(Cl)c([N+](=O)[O-])c2)s1 | 10 | . | . | . | 1 | . | . | .
Cc1ccc(C(c2cc(Cl)c3cccnc3c2O)N2CCN(C)CC2)cc1 (stereo not drawn) | . | 19* | 20* | . | -2 | 9 | 9.4* | 2
Cc1noc(NS(=O)(=O)c2ccc(NC(=O)C(F)(F)F)cc2)c1C | 3 | 15* | 9 | 0.7 | -12 | -1 | 3 | 2
Cc1cc(C(=O)N/N=C/c2cccs2)n[nH]1 | 3 | 4 | 1 | . | 1 | . | . | .
[O-][n+]1cccc2c(Br)cc(Br)c(O)c21 | 43* | 40* | 40* | 0.24* | -7 | 38* | 47* | 41*
CCc1ccc(NC(=S)NCc2cccnc2)cc1 | 7 | 14* | 11* | 0.61 | -9 | 6 | 6.7* | 4
CCn1cc(C(=O)NCCC(C)C)c(=O)c2cc(F)c(N3CCN(C(=O)c4ccco4)CC3)cc21 | 3 | 26* | 16* | 0.15* | 3 | 99* | 2 | 36*
CC(C)NC(=O)N(C)CC1Oc2ccc(NC(=O)Nc3ccc(C(F)(F)F)cc3)cc2C(=O)N(C(C)CO)CC1C (stereo not drawn) | . | . | . | 0.67 | . | . | . | .
CN(C)C=C1N=C(c2cccs2)OC1=O | . | . | . | 0.62 | . | . | . | .
Cc1cccnc1NC(=O)c1ccc([N+](=O)[O-])o1 | 12* | 92* | 24* | 0.58 | -5 | 91* | 12* | 24
O=C(CSc1ncnc2nc[nH]c12)c1ccc(Cl)cc1 | 5 | 20* | 5 | 0.68 | 0 | 17* | 4 | -2
O=C(COC(=O)c1ccccc1NC(=O)c1ccco1)NCC1CCCCC1 | 0 | 97* | 98* | 0.68 | -6 | -2 | 2 | 0
Cc1nn(-c2ccccc2)c(C)c1C=NNc1nc2ccccc2[nH]1 | . | . | . | 0.61 | . | . | . | .
Cc1cc(-c2n[nH]c(=S)n2N=C/C=C/c2ccccc2)n[nH]1 | . | . | . | 0.69 | . | . | . | .
CC(=O)N(/N=C/c1ccc([N+](=O)[O-])o1)c1nc2ccccc2c(=O)n1-c1ccccc1 | 6 | 15* | 11* | . | 6 | 29* | 3 | 13
CC1CCN(C(=O)CCC(=O)N2CC(C)Oc3ccccc32)CC1 (stereo not drawn) | 3 | 99* | 32* | 0.73 | -10 | -3 | 1 | -2
NS(=O)(=O)c1ccc(N=Nc2c(O)ccc3ccccc23)cc1 | 2 | 2 | 1 | 0.69 | -1 | . | . | .
CN(Cc1ccccc1C#N)S(=O)(=O)c1cccs1 | 5 | 4 | 2 | 0.7 | 7 | . | . | .
Cc1cccc(C)c1OCc1nc2ccccc2c(=O)n1N=Cc1c[nH]c2ccccc12 | . | . | . | 0.71 | . | . | . | .
CN1CCN(c2ccccc2NC(=O)c2ccc([N+](=O)[O-])o2)CC1 | . | 27* | 25* | 0.56 | -6 | 101* | 11* | 38*
CN(C)N=C/C=C1\CCC/C(=C\c2ccc(F)c(F)c2)C1=O | . | . | . | 0.68 | . | . | . | .
